CHX counter: affects cycloheximide protein synthesis inhibition readout, counter-screen; 300,000 tested, 12% active; cell reporter, cycloheximide protein synthesis inhibition counterscreen; max response, %; in the data active means max response mostly above about 13%, no sharp cut-off; inactive means mostly below about 14%; further: read at 38.3 µM for the half of the compounds with a filed dose; 0% is about no effect
Pf growth 96h: P. falciparum growth inhibition at 96 hour, primary screen for plastid delayed-death inhibitors | AID 504834 | 320,000 tested, 6.9% active | P. falciparum luciferase reporter growth, 96 h | Potency, µM (series often up to 28.7 µM), inactives show top-dose activity change, negative = inhibition, usual class: inhibitors; further: potency means the concentration at half of the fitted maximal effect; on the % scale 0 is the no-effect control and ±100 the full control effect
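Cell-based qHTS: luciferase-tagged P. falciparum in erythrocytes (2% hematocrit, 0.05% parasitemia final) incubated with compounds for 96 hours, 37 C, 5% CO2; luciferase detection reagent then added and luminescence measured.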
Shiga toxin inh: blocks Shiga toxin action in Vero cells; inhibition, % at 38.7 µM; 290,000 tested, 9.2% active; Vero cells, Shiga toxin protein synthesis inhibition reporter; in the data active means inhibition mostly above about 28%, no sharp cut-off; inactive means mostly below about 43%; further: 0% is about no effect
NS1 inh: influenza NS1 inhibition. Potency, µM (top dose mostly 46.1 µM), for the others: at the top dose activity, positive = more growth. 270,000 tested, 0.4% active; calls by dose curve; further: potency means the concentration at half of the fitted maximal effect; actives are rising curves; nearly all actives have a fitted effect of over 50% in size
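In this qHTS, NS1 from influenza A is expressed in budding yeast, where it slows growth. Cells are switched from glucose to 2% galactose medium (pH 6.0, -URA), treated with compound, and growth recovery is read at OD600.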
Giardia FBPA inh: Giardia lamblia aldolase inhibition | A8B2U2 | AID 2451 | Potency, µM (highest dose often 59.6 µM), inactives show at the highest dose activity, negative = inhibition, usual class: inhibitors | purified Giardia FBPA | 290,000 tested, 0.71% active; further: potency means the concentration at half of the fitted maximal effect; on the % scale 0 is the no-effect control and ±100 the full control effect; nearly all actives have a fitted effect of over 55% in size
Target sequence (A8B2U2 whole entry, looked up): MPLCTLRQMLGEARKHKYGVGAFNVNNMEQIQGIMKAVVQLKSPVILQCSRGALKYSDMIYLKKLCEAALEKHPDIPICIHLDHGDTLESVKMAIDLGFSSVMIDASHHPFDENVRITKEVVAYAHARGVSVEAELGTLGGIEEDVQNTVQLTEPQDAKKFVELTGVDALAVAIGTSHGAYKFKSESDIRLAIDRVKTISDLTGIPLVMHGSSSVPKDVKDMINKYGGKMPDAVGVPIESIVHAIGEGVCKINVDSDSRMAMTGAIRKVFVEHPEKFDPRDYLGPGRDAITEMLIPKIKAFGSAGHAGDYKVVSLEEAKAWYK
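40 nM FBPA preincubated 10 min at RT with compound (up to 57.5 uM final), then substrate plus GAPDH/TPI/NAD/arsenate coupling and diaphorase/resazurin added. Fluorescence read after 20 min at RT, 525/598 nm.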
Pf growth 48h: inhibits P. falciparum growth in the first generation, 48 h; Potency, µM (top dose mostly 28.7 µM), without a hit: at the top dose activity change, negative = inhibition, usual class: inhibitors; 310,000 tested, 5.9% active; P. falciparum luciferase growth in erythrocytes, 48 h; AID 504832; further: potency means the concentration at half of the fitted maximal effect; on the % scale 0 is the no-effect control and ±100 the full control effect
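Read-out is firefly luciferase luminescence from an integrated reporter in P. falciparum, so falling signal marks reduced parasite growth. Infected erythrocytes were at 2% hematocrit and 0.1% parasitemia (final) in Albumax-supplemented RPMI 1640.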
Active calls of the source: *; i = inactive; u = inconclusive; x = no result given; [ ] = remark or other dose. This is a sample that favours compounds with a hit; in the whole collection about 21% have one here. Unless noted, the call rests on the fitted dose curve; in most records, active means well fitted curve in the direction sought with a large enough effect; inconclusive means small, poorly fitted or top-dose-only effect, or another doubt; inactive means no such curve, though single readings can be large; an effect the other way counts as inactive or inconclusive.

SMILES | CHX counter | Pf growth 96h | Shiga toxin inh | NS1 inh | Giardia FBPA inh | Pf growth 48h
Cc1cccc(C)c1OCC(=O)N1CCc2ccccc2C1 | -2 | 7.4µM* | x | -84% | 10% | u
COc1cccc(-c2cc(C(=O)Nc3cc(C)on3)no2)c1 | 14 | 7% | 19 | -10% | -1% | 39%
CCOC(=O)c1c(C)sc(Sc2ccc(Cl)cc2[N+](=O)[O-])c1OC | 1 | x | -8 | 1% | 1% | 3.7µM*
CCOc1cc(/C=N/NC(=O)Nc2ccccc2)ccc1O | 37* | -29% | 72* | -2% | 1% | 48%
O=C(CN(CC1CCCO1)C(=O)CNS(=O)(=O)c1ccc(Cl)cc1)NC1CCCC1 (centres undefined) | -1 | 6% | 28 | -17% | 1% | 18%
COC(=O)NC(c1cccc(C)c1)C(C(C)=O)C(=O)OC (centres undefined) | x | x | x | x | 2%[12.9 µM] | x
CCC(=O)c1ccc(OCC(O)CN2CCN(S(=O)(=O)c3ccc(NC(C)=O)cc3)CC2)cc1 (centres undefined) | -2 | u | -2 | -26% | 3% | u
COc1cc(CNc2ccc3[nH]c(=O)[nH]c3c2)ccc1OCc1ccccc1 | 14 | u | 18 | 19% | -5% | -5%
Cc1nn(-c2ccccc2)c(C)c1NC(=O)COC(=O)CC(C)c1ccccc1 (centres undefined) | x | 8% | x | x | x | 25%
CC(=O)c1cccc(NC(=O)c2ccc(OC3CSC3)cc2)c1 | 21 | u | 29 | x | 2% | 130%
Cc1ccccc1OCC(=O)N/N=C/c1ccc(N2CCOCC2)o1 | 3 | -19% | 16 | 11% | x | -1%
CN1CCN([C@@H](c2ccccc2)c2ccc(Cl)cc2)CC1 | x | -11%[12.8 µM] | x | x | -1%[21.7 µM] | -23%[12.8 µM]
Cc1cc(NC(=O)/C=C/c2ccccc2)no1 | 41* | -18% | 63* | -112% | -4% | x
COc1ccc(N2CCN(Cc3cc(=O)oc4cc(-c5ccccc5)c(O)cc34)CC2)cc1 | -4 | 2.9µM* | 16 | 10% | -9% | 1.9µM*
N#Cc1ccccc1Cn1c(=O)n(Cc2ccc(C(=O)NCc3ccco3)cc2)c(=O)c2ccccc21 | -1 | 81% | -1 | 11% | 6% | 2.9µM*
CCOC(=O)CSc1nc(-c2ccccn2)ncc1OC | -2 | u | -7 | x | u | 0%
CCOC(=O)c1sc2nc(C)cc(-c3ccccc3)c2c1N | -1 | u | -8 | 4% | 3% | 5%
O=C(c1cc2n(n1)C(C(F)(F)F)CC(c1ccc(F)cc1)N2)N1CCCC1 (centres undefined) | -2 | u | -7 | u | 0% | -5%
COc1ccc(NC(=O)C2CC(c3ccc(OC)c(OC)c3)=NO2)cc1OC (centres undefined) | 1 | 13µM* | -15 | 0% | -14% | -4%
CCn1c(NC(=O)C2CCCCC2)nc2ccccc21 | 26* | 351% | 36* | -4% | 12% | 10µM*
O=C(NNC(=O)C1CCCN(c2ncccn2)C1)c1ccncc1 (centres undefined) | -1 | u | 21 | -2% | 0% | 7%
Cc1cc(NC(=O)CSc2nnnn2-c2ccccc2)no1 | -3 | u | -3 | 1% | 6% | 16%
COC(=O)c1cc(S(=O)(=O)NCC2CCN(Cc3ccccc3F)CC2)c[nH]1 | -1 | 27% | -3 | -7% | x | 15%
COc1cc(/C=C2/C(=N)N3N=C(C(C)C)SC3=NC2=O)ccc1OS(=O)(=O)c1ccccc1 | 8.7* | 3% | 49 | -1% | -12% | 3%
Cc1ccc(C(=O)c2cc3c(cc2[N+](=O)[O-])OCCO3)cc1 | 16* | 145% | 35 | -5% | 5% | -17%
SMILES | CHX counter | Pf growth 96h | Shiga toxin inh | NS1 inh | Giardia FBPA inh | Pf growth 48h
O=C(NC(C(=O)c1ccccc1)N1CCOCC1)c1cccs1 (centres undefined) | 22* | 12µM* | 33* | 13% | 4% | 76%
Cn1nc(C(=O)Nc2cccc(S(=O)(=O)N3CCCCC3)c2)c2ccccc2c1=O | x | 9.3µM* | x | x | x | u
CCN1CCC(NC(=O)Nc2cc(Cl)ccc2OC)CC1 | -1 | 496% | 7 | x | -1% | 26%[5.75 µM]
O=S(=O)(c1ccc(OCC(O)CN2CCC(Cc3ccccc3)CC2)cc1)N1CCOCC1 (centres undefined) | -3 | u | -7 | -10% | -7% | 12µM*
Cc1nc(NCc2ccccc2)c2nc(-c3ccccc3)n(CC(C)(C)CN(C)C)c2n1 | x | x | x | x | 5% | x
O=C(c1ccccc1F)c1cn(Cc2ccc(F)cc2)c2ccccc12 | 1 | 7.4µM* | -9 | 3% | -7% | -5%
CCOC(=O)CCSc1nc(C)c2cc(C)c(C)cc2n1 | 30* | -28% | 44* | 0% | 2% | 6%
CCC(C)NC(=O)c1ccc2c(Cl)c3c(nc2c1)CCC3 (centres undefined) | 28* | 6% | 53* | -9% | -4% | 66%
